Our source for the activity change, negative = inhibition and max response values is PubChem BioAssay (NCATS).

This test can be described thus: qHTS Assay for Lipid Storage Modulators (AID 1519). As to activity change, negative = inhibition: % is scaled to controls: 0 for no effect and ±100 for the full control effect. The conditions noted are these: Drosophila S3 cells, BODIPY lipid droplet/cell ratio, laser cytometry, cells loaded with oleic acid. The source says: NIH Molecular Libraries Probe Production Centers Network [MLPCN]
NIH Chemical Genomics Center [NCGC]
Assay Submitter (PI): Beller, Mathias; Max-Planck-Institut fur Biophysikalische Chemie
NCGC Assay Overview: Storing lipids as a reservoir for energy or the anabolism of elementary metabolites is a common feature of probably all cells and is conserved from bacteria to humans. The universal cellular lipid storage organelle is the so-called lipid storage droplet (LD). Although ubiquitous, LDs share a simple structure composed of a hydrophobic core that harbors the storage lipids, which is shielded by a droplet-specific phospholipid monolayer to which proteins are attached. The current model of LD biogenesis involves an incorporation of the lipid core into the membrane leaflets of the endoplasmic reticulum (ER) followed by a subsequent budding-like maturation of a LD, which ultimately pinches off. Once released, LD volume can increase by localized lipogenesis or fusion of existing droplets. Storage lipids are re-mobilized enzymatically by lipase activity. Lipase regulation in the adipocyte is heavily studied and involves multiple components including catecholamine signaling, the LD-associated proteins Perilipin and comparative gene identification-58 (CGI-58) and at least two lipases named hormone sensitive lipase (HSL) and adipocyte triglyceride lipase (ATGL). LD regulation outside of the adipocyte is poorly understood and only few components are known. However, there is an urgent need to learn more about ectopic fat depots as mislocalized storage of lipids, for example in the liver or muscle, is an eminent health problem associated with insulin resistance or the metabolic syndrome. We developed a laser-scanning cytometer assay to enable 1,536-well screening and combined the results of the small molecules screen with an RNAi database based on lipid storage.
NCGC Assay Protocol Summary:
We dispensed 4 uL of cells at 1.25 x 10^6 cells/mL into LoBase Aurora COC 1,536-well plates (black walled, clear bottom) with a bottle-valve solenoid-based dispenser (Aurora) to obtain 5,000 cells/well. Triacsin C (Sigma-Aldrich T-4540), an inhibitor of long-chain fatty acyl CoA synthetase that blocks synthesis of triglycerides, was used as a positive control for lipid under-storage. A total of 23 nL of compound solution of different concentrations were transferred to the assay plates using a Kalypsys pin tool equipped with a 1,536-pin array containing 10-nL slotted pins (FP1S10, 0.457-mm diameter, 50.8 mm long; V&P Scientific). One microliter of oleic acid (400 uM) was added, and the plate was lidded with stainless steel rubber gasket lined lids containing pinholes. […] Fluorescence was detected by excitation of the fluorophores with a 488-nm laser on an Acumen Explorer (TTP Lab Tech). The total intensity in channel 1 (500-530 nm) reflected lipid droplet accumulation. […] The ratio of the total intensity in PMT channel 1 over total intensity of channel 3 was also calculated. Percent activity was computed relative to an internal control (100% inhibited lipid droplet deposition due to the presence of 20 uM Triacsin C), which was added to 32 wells/plate.
A general note: Quantitative high-throughput screening tests each substance at several concentrations.

Where [1] appears, read: measured here: cell count channel max response.
Setting [2] is: measured here: lipid channel max response.

Several values for one entry are separate records, joined by “and”; a condition that tells them apart may be missing. Equal entries are not always repeated. Records with an inconclusive call do not appear. Activity calls are given as the source filed them. Calls follow the shape of the full dose curve.

In the case of `Cc1ccc(Cl)c(Nc2ccccc2C(=O)O)c1Cl`, the activity change, negative = inhibition reads like this: (at 25.7 µM (top of the series)) -1.03% (inactive); (at 57.5 µM (top of the series)) 12.3% (inactive) and -1.87% (inactive). The max response runs as follows: under setting [1], -11.2% and 0.124% and -35.9%; under setting [2], -11.6% and 13.1% and -37%.
Regarding `CCn1nc(C(=O)O)c(=O)c2cc3c(cc21)OCO3`, the activity change, negative = inhibition is, setting by setting: (at 25.7 µM (top of the series)) 1.1% (inactive); (at 57.5 µM (top of the series)) 13.5% (inactive). Besides, the max response is -2.39% and 18.6% under setting [1]; 0.268% and 42.8% under setting [2].
For `CCN(CC)CC(=O)Nc1c(C)cccc1C`, the activity change, negative = inhibition (at 25.7 µM (top of the series)) is 0.593% (inactive) and the activity change, negative = inhibition (at 57.5 µM (top of the series)) is 2.9% (inactive). Also, the max response under setting [1] was -1.17% and 18.4%; the max response under setting [2] was 2.13% and 21.4%.
Turning to `CC(=O)Nc1nnc(S(N)(=O)=O)s1`, the activity change, negative = inhibition runs as follows: (at 25.7 µM (top of the series)) -1.69% (inactive); (at 57.5 µM (top of the series)) -0.868% (inactive). The max response reads like this: under setting [1], 6.43% and 19.5%; under setting [2], 5.21% and 17%.
`CCCCNc1ccc(C(=O)OCCN(C)C)cc1`: the activity change, negative = inhibition was 3.23% (inactive) (at 25.7 µM (top of the series)) and 14.3% (inactive) (at 57.5 µM (top of the series)). Also, the max response is, setting by setting: under setting [1], -0.19% and 24.9%; under setting [2], 3.57% and 43.3%.
`CCN(CC)CCOCCOC(=O)C1(c2ccccc2)CCCC1`: the activity change, negative = inhibition reads like this: (at 25.7 µM (top of the series)) -7.98% (inactive); (at 57.5 µM (top of the series)) -1.81% (inactive) and 10.4% (inactive) and -0.577% (inactive).
For `c1cc(CN2CCCCC2)cc(OCCCNc2nc3ccccc3s2)c1`, under “at 57.5 µM (top of the series)”, the activity change, negative = inhibition is -4.93% (inactive). Further, the max response came out at 18.9% under setting [1] and 13% under setting [2].
Take `CC(N=C(NC#N)Nc1ccncc1)C(C)(C)C` (stereo not given): the activity change, negative = inhibition (at 57.5 µM (top of the series)) was 13.9% (inactive) and 0.102% (inactive). Also, the max response under setting [1] is 1.72% and -23.9%; the max response under setting [2] was 14.8% and -22.8%.
Consider `COCC(=O)O[C@]1(CCN(C)CCCc2nc3ccccc3[nH]2)CCc2cc(F)ccc2[C@@H]1C(C)C`, for which the activity change, negative = inhibition (at 57.5 µM (top of the series)) was -12.5% (inactive). Also, the max response by setting is: under setting [1], -3.1%; under setting [2], -16.1%.
Consider `CCN1CCC[C@H]1CNC(=O)c1c(O)c(Cl)cc(Cl)c1OC`, for which, under “at 57.5 µM (top of the series)”, the activity change, negative = inhibition was 1.67% (inactive) and 3.44% (inactive). Besides, the max response by setting is: under setting [1], 12.1% and 6.79%; under setting [2], 12.8% and 10.2%.
For `CCCCCCCC/C=C\CCCCCCCC(=O)NCc1ccc(O)c(OC)c1`, for the setting “at 57.5 µM (top of the series)”, the activity change, negative = inhibition was -24.2% (inactive). Further, the max response under setting [1] was determined as 15.7% and the max response under setting [2] is -12.6%.
Turning to `Nc1c2c(nc3ccccc13)CCCC2O` (stereo not given), under “at 57.5 µM (top of the series)”, the activity change, negative = inhibition was 0.679% (inactive) and 0.738% (inactive). Moreover, the max response under setting [1] was 14.7% and -14.6%; the max response under setting [2] is 13.3% and -15.3%.
